About 1,800 (0.62%) of roughly 290,000 compounds were called active. Rule as the data show it: active = inhibition above about 50%; inactive = the rest. The list comes from a sample in which actives are over-represented; it also holds similar structures and randomly drawn compounds.
Experiment: NOD2 signaling inhibitors, cell-based, luminescence, uHTS, HEK293 (AID 1566)
Conditions: HEK293 NOD2/NF-kB luciferase reporter, at 4 µM, stronger effect = higher value

Compound | inhibition
Cc1cc(C(=O)N/N=C/c2ccc([N+](=O)[O-])o2)c(C)o1 | 35.5% (inactive)
CCCCc1oc2ccccc2c1C(=O)c1cc(I)c(OCCN(CC)CC)c(I)c1 | 14.9% (inactive)
O=C(CNC(=S)N(CCCN1CCOCC1)Cc1cccs1)N1CCCCCC1 | -0.9% (inactive)
COc1ccccc1C(=O)Nc1ccc(C(=O)O)cc1 | -1.4% (inactive)
CCN(CC)C(=O)c1ccc2c(=O)n(CCOC)c(=S)[nH]c2c1 | 17.5% (inactive)
O=C(NCc1ccccc1Cl)C1CCCN(c2ncnc3c2nc2n3CCCCC2)C1 (configuration not stated) | 18.9% (inactive)
COc1ccc(CCNc2oc(Cc3ccccc3)nc2C#N)cc1OC | 36.6% (inactive)
Cc1cccc(C(=O)c2cnc3ccccc3c2-c2ccccc2)c1 | 1.1% (inactive)
COc1ccc(COC(=O)C2=C(C)NC(=O)NC2c2ccc(OC)cc2)cc1 (configuration not stated) | 17.9% (inactive)
O=C(OCc1nc2ccccc2s1)c1cc2ccccc2oc1=O | -0.9% (inactive)
N#Cc1ccccc1COc1ccc(/C=C/C(=O)O)cc1 | 64.4% (active)
O=C(CCl)Nc1ccccc1Sc1ccccc1 | -24.6% (inactive)
Cc1ccc(-n2nc(C)c3c(=O)[nH]c(C(F)(F)F)nc32)cc1 | 32.3% (inactive)
CC(C)CN1CCNC(=O)C1CC(=O)NCCCN1CCCc2ccccc21 (configuration not stated) | 3% (inactive)
Cc1ccc(C(=O)NC(=S)NNS(=O)(=O)c2ccc(C)cc2)cc1 | 7.8% (inactive)
CC1=C([N+](=O)[O-])C(c2ccccc2Cl)NC(=O)N1C (configuration not stated) | 14.3% (inactive)
Cc1sc2ncnc(NCC(c3ccccc3)N(C)C)c2c1C (configuration not stated) | 10.2% (inactive)
CC(C)(C)NC(=O)CSc1nc2scc(-c3ccccc3)c2c(=O)[nH]1 | 25.9% (inactive)
Cc1ccc(NC(=O)CSc2ccc3c(c2)OCCO3)c(O)c1 | 54.3% (active)
COCCNC(=O)c1cc2cc3ccc(OC)cc3nc2o1 | 11.5% (inactive)
CNc1nc2cc([N+](=O)[O-])c([N+](=O)[O-])cc2nc1NC | 18.9% (inactive)
O=C(O)CCCc1nc(-c2ccccc2)no1 | -10% (inactive)
c1ccc(CNc2nc(NCc3ccccc3)c3ccccc3n2)cc1 | -4.4% (inactive)
Cc1ccc(-n2nnc3c(=O)n(CC(=O)NCc4ccco4)cnc32)cc1 | 17.7% (inactive)
Cc1ccc(NC(=S)N2CCC(NC(=O)c3ccc(C)cc3)CC2)cc1 | -13.6% (inactive)

Compound | inhibition
COc1cc(C(=O)Nc2scc(-c3ccccc3)c2C(=O)O)cc(OC)c1OC | 13.6% (inactive)
Cc1cccc(NC2=NCC(=O)N2CCc2ccccc2)c1 | -0.2% (inactive)
CCCc1ccc(-c2cc(C(=O)Nc3ccc([N+](=O)[O-])cn3)c3ccccc3n2)cc1 | -29.8% (inactive)
Cc1ccc2nc(NC(=O)CSCC(=O)OCC(=O)c3ccccc3)sc2c1 | 51.5% (active)
CCn1c(C)c(C(C)=O)c(N2CCN(c3cccc(Cl)c3)CC2)nc1=S | 15.5% (inactive)
Cc1ccc(-n2c(-c3ccccc3)c[n+]3c2CCc2ccccc2-3)c(C)c1 | 56.2% (active)
COc1ccc(OC)c(NC(=O)C2CC(=O)N(c3ccccc3)C2)c1 (configuration not stated) | -11.1% (inactive)
CCCCCCc1cc2cc(C(=O)Nc3ccccc3)c(=O)oc2cc1O | -36.8% (inactive)
O=C(CCc1nc(-c2ccccc2F)no1)NCCN1CCOCC1 | 9.2% (inactive)
C=CCN(c1ccc(C(=O)Nc2ccc(NC(C)=O)cc2)cc1)S(C)(=O)=O | 15.2% (inactive)
N#CC(=C=[N-])c1nc2ccccc2nc1-[n+]1cccc(NC(=O)c2cccs2)c1 | 10% (inactive)
COc1cc(OC)c(OC)cc1CN1CCN(Cc2ccc(C(F)(F)F)cc2)CC1 | 5.4% (inactive)
COc1ccc(/C(C)=N/NC(=O)c2nnn(-c3nonc3N)c2-c2ccccc2)cc1 | 6.5% (inactive)
Cc1cccc(NC(=O)Cn2c(O)c(N=NC(N)=S)c3ccccc32)c1 | -8.5% (inactive)
COc1ccc(-c2nc(-c3ccccn3)no2)cc1 | 84% (active)
Cc1ccc2[nH]cc(/C=C/c3cc[n+](C)cc3)c2c1 | 48% (inactive)
COC(=O)c1c(-c2cccs2)csc1NC(=O)CSc1ncnc2sc(C)c(C)c12 | 51.2% (active)
CN(C)c1ccc(C2N(C(=O)N3CCOCC3)CCN2S(=O)(=O)c2ccccc2)cc1 (configuration not stated) | 13.1% (inactive)
CCc1nc(SCC(=O)N2CCCc3ccccc32)c2oc3ccccc3c2n1 | 37% (inactive)
Fc1ccc2[nH]c3c(N4CCN(Cc5ccc6c(c5)OCO6)CC4)ncnc3c2c1 | 55.3% (active)
CCSc1nc(-c2ccccc2)c(C#N)c(=O)[nH]1 | 20% (inactive)
Cc1cccc(Oc2ccc(NC(=O)c3ccccc3C(=O)O)cc2)c1C | 8.6% (inactive)
CC[N+](CC)(CCO)CCCN1C(=O)C2CC=C(Cl)CC2C1=O (configuration not stated) | 1.4% (inactive)
Cc1onc(-c2ccccc2)c1NC(=O)N(CCC(=O)O)Cc1ccccc1 | 15.3% (inactive)
Cc1ccc2[nH]c(C)c(/C=C/c3cc[n+](C)cc3)c2c1 | 29.1% (inactive)

Compound | inhibition
O=C(Nc1ccncc1)Nc1cccc(C(F)(F)F)c1 | 18% (inactive)
O=C(c1ccccc1)N1CCN(CCc2ccccn2)CC1 | -11.9% (inactive)
c1ccc2c(-c3c[nH]c4ccccc34)c3ccccc3nc2c1 | 0% (inactive)
C(C#CCCCCCCCCC[n+]1ccccc1)#CCCCCCCCCC[n+]1ccccc1 | 68% (active)
COC(C[C@H]1O[C@H]1[C@H](O)[C@H](C)OCc1ccccc1)OC | 9.8% (inactive)
c1ccc(CCNc2ncnc3ccccc23)cc1 | 28.7% (inactive)
COc1cccc(C2CC(=O)NC(SC)=C2C#N)c1 (configuration not stated) | 27.4% (inactive)
CC(C)(C)c1ccc(-n2ncc3c2CCCC3NC(=O)CCN2CCCC2=O)cc1 (configuration not stated) | 57.1% (active)
COc1ccc(S(=O)(=O)N2CCCCCC2)cc1C(=O)OCc1c(C)noc1C | 0.3% (inactive)
O=C(O)c1ccc(Nc2nc3ccccc3nc2NS(=O)(=O)c2cccs2)cc1 | 7.1% (inactive)
CCN(Cc1ccccc1)C(=O)Cn1c(=O)n(CCC(=O)N2CCCCC2)c(=O)c2sccc21 | 1.5% (inactive)
COc1ccc(NC(C)=O)cc1S(=O)(=O)NC(Cc1ccccc1)C(=O)O (configuration not stated) | -25.7% (inactive)
O=C(Nc1nc(-c2ccc(-c3ccccc3)cc2)cs1)c1cc([N+](=O)[O-])ccc1N1CCOCC1 | 6% (inactive)
Cc1ccc(OCC(=O)c2cc(C)c(C)cc2C)c([N+](=O)[O-])n1 | 12.2% (inactive)
CCOc1ccccc1C(=O)N1CCN(c2cccc(Cl)c2)CC1 | -14% (inactive)
CC(C)(C)c1ccc(C(=O)Nc2ccc(NC(=O)C(=O)O)cc2)o1 | 9.4% (inactive)
CC(=O)Nc1c(-c2ccc(F)cc2)nc2ccccn12 | -10.8% (inactive)
COCCNC(=O)C1CC(c2ccc([N+](=O)[O-])cc2)=NO1 (configuration not stated) | 21% (inactive)
O=C(c1ccc(S(=O)(=O)Cc2ccccc2F)c([N+](=O)[O-])c1)N1CCCCCC1 | 22.6% (inactive)
O=C(O)c1ccc(N/N=C/c2ccc3c(c2)OCO3)cc1 | 66.8% (active)
Cc1ccc(OCC(=O)O/N=C(\N)c2ccncc2)cc1C | -6.1% (inactive)
CCOc1ccccc1/C=C/C(=O)NCC(=O)N1CCC(N(C)C2CCCCC2C)CC1 (configuration not stated) | 9.7% (inactive)
Cc1cccc(NC(=O)NCc2ccc3c(c2)cc(C)n3C)c1 | 10.6% (inactive)
COc1ccc(Nc2cc(Nc3ccc(OC)cc3)ncn2)cc1 | -19.7% (inactive)
Cc1c(-c2nc(-c3ccc(C(F)(F)F)cc3)no2)n(C)oc1=O | -51.2% (inactive)

Compound | inhibition
Cc1ccc(C)c(Sc2ccc(NC(=O)CCl)cc2)c1 | -19.5% (inactive)
O=C(/C=C/Nc1ccccc1Br)c1ccccn1 | 60% (active)
CCc1c(C)sc(NC(=O)c2cc(-c3ccc(OC)c(OC)c3)on2)c1C#N | 11.3% (inactive)
CC(SCc1ccccc1)C(=O)NC1CCCC1 (configuration not stated) | -2.5% (inactive)
CCc1nnc(NC(=O)CSc2nc(C)cc(C)c2C#N)s1 | -111% (inactive)
Cc1oc(-c2ccc3c(c2)OCCO3)cc1C(=O)O | 79% (active)
Cc1sc(NC(=O)c2cccc([N+](=O)[O-])c2)c(C(N)=O)c1-c1ccc(C(C)(C)C)cc1 | 7.8% (inactive)
Cc1ccc(C(=O)CSc2nnc3ccccn23)c(C)c1 | -52.8% (inactive)
CC1(C)Cc2ccccc2C2=C(C(=O)N3CCCCCC3)C(=O)C(=O)N21 | 16.7% (inactive)
Cc1ccc2c(c1)sc(-c1ccc(N(C)C)cc1)[n+]2C | 51% (active)
O=[N+]([O-])c1ccc(Sc2cccc[n+]2[O-])c2nonc12 | 93% (active)
CCN1C(=O)/C(=C\c2ccc(-c3cccc(C(=O)OC)c3)o2)SC1=Nc1ccc(C(=O)O)cc1 | 4.2% (inactive)
Cc1cc(C(=O)NNC(=S)NCC(C)C)no1 | -0.2% (inactive)
Cc1c(NC(=O)c2ccccc2)cccc1[N+](=O)[O-] | 21.3% (inactive)
CCN1CCN(S(=O)(=O)c2cc(OCC(=O)NC3CCCCC3)c(C)cc2Cl)CC1 | 35.8% (inactive)
COc1cc(OC)c(OC)cc1/C=C1/Cc2ccccc2C1=O | 26.6% (inactive)
O=C(CC(Nc1ccccc1Cl)C(=O)O)c1ccccc1 (configuration not stated) | -21.4% (inactive)
COc1ccc(CN2CCN(Cc3ccc4cc(F)ccc4n3)CC2CCO)c(C)c1C (configuration not stated) | -1.2% (inactive)
COc1ccccc1C(=O)Nc1ccc(C(=O)c2ccccc2)cc1 | 4.1% (inactive)
CCN(CC)c1nc(Nc2ccc([N+](=O)[O-])cc2)nc(N(CC)CC)n1 | 15.7% (inactive)
Cc1ccc(C(=O)O/N=C(/c2nonc2N)N(C)C)cc1 | 12.2% (inactive)
O=C(NCCc1ccccn1)c1ccc(OC2CCN(Cc3ccccn3)CC2)cc1 | 6.5% (inactive)
